Our source for the outcome values is PubChem BioAssay (NCATS).

Results filed as inconclusive are left out. The source made the active and inactive calls. Calls follow the shape of the dose curve; as a rule, active = well fitted inhibition curve with a large enough effect; inconclusive = small, poorly fitted or top-dose-only effect; inactive = flat fitted curve, though single readings scatter.

This assay relates to MCC-26. Kind of assay: qHTS assay to identify novel small-molecules to repurpose for Merkel cell carcinoma treatment (AID 1296009). Also: nearly all actives have a fitted effect of over 60% in size. The conditions noted are these: MCC and control cell lines, CellTiter-Glo viability, 72 h; series mostly up to 46 µM. From the text: MCC is a rare and aggressive neuroendocrine skin cancer with limited treatment options. Approximately 80% of MCCs have the Merkel cell polyomavirus (MCPyV) DNA integrated into the host genome (virus-positive: VP-MCC) and viral oncogenes drive oncogenesis. The remaining MCCs are virus-negative (VN-MCC) and are caused by UV mutagenesis. To identify novel treatments for VP-MCC and/or VN-MCC we screened three VP-MCC cell lines (WAGA, MKL-1, MKL-2), three VN-MCC cell lines (MCC-13, MCC-26, UISO), and four immortalized, non-transformed control cell lines (HaCaT, HEK293T, CRL7250, NIH-3T3) against ~2,400 compounds in the NCGC Pharmaceutical Collection (NPC) and ~1,900 compounds in the Mechanism Interrogation PlatE (MiPE). Using cell viability as a readout (CellTiter-Glo assay) we found both overlapping and distinct drugs that can be repurposed for the treatment of VP-MCC and VN-MCC.
A high-throughput screen was conducted in 1536-well white flat bottom plates (Corning) on a Kalypsys robotic system. Cell lines WAGA, MKL-1, MKL-2, MCC-13, MCC-26, UISO, HaCaT, HEK293T, CRL7250, and NIH-3T3 were screened against 2 small molecule annotated drug libraries NPC and MIPE in dose response (8 and 11 pt. respectively) measuring cell viability after 72 hours of incubation. […] A 1,536 pintool (Kalypsys) was used to transfer 23 nL of compound in DMSO to the 1,536-well assay plates. After 72 hr incubation at 37 degree celsius, 2.5 uL of CellTiter-Glo (Promega) was dispensed into each well using a BiorapTR. Plates were incubated at room temperature for 10 min, transferred to a ViewLux (PerkinElmer) and the luminescence was recorded using an exposure time of 2 seconds. Relative luminescence units (RLUs) were normalized to in-plate controls (no cells as a positive (cytotoxicity) control, DMSO as negative control) and the normalized data was processed using NCATS in-house software.
With `CC[C@H](C)[C@H](N)C(=O)O`, the outcome was inactive.

For the compound `O=C(O)COC(=O)Cc1ccccc1Nc1c(Cl)cccc1Cl`, the outcome was inactive.

With `COC(=O)c1cccnc1`, the result was inactive.

Regarding `O=C1c2ccccc2C(=O)C1c1ccc(Br)cc1`, the compound was classed as inactive.

Consider `O=C(O)c1ccccc1OP(=O)(O)O`, for which the outcome was inactive.

Take `Cc1ccccc1N=Nc1ccc(N=Nc2c(O)ccc3ccccc23)c(C)c1`: the outcome was inactive.

Regarding `CC(N)CCCC(C)(C)O` (stereo not given), the compound was called inactive.

As for `CC(=O)Nc1ccccc1`, the compound was classed as inactive.

For the compound `COC(=O)c1ccc(O)cc1`, the compound was classed as inactive.

For the compound `CN1C(=O)CC(c2ccccc2)C1=O` (stereo not given), the compound was classed as inactive.

As for `O=C(O)c1ccc(OCCCOc2ccc(C(=O)O)cc2)cc1`, the outcome was inactive.

For `C[C@@H]1O[C@@H](OC[C@H]2O[C@@H](Oc3c(-c4ccc(O)c(O)c4)oc4cc(O)cc(O)c4c3=O)[C@H](O)[C@@H](O)[C@@H]2O)[C@H](O)[C@H](O)[C@H]1O`, the call was inactive.

With `C[C@H]1COc2c(C3(N)CC3)c(F)cc3c(=O)c(C(=O)O)cn1c23`, the outcome was inactive.

Turning to `Nc1ncnc(Nc2ccccc2)n1`, the result was inactive.

For the compound `CC(C)(C)NCC(O)COc1cccc2c1CCC(=O)N2` (stereo not given), the outcome was inactive.

On to `CCCCC1(COC(=O)CCC(=O)O)C(=O)N(c2ccccc2)N(c2ccccc2)C1=O`, for which the outcome was inactive.

As to `CCCCCCCC(=O)OCC(O)CO` (stereo not given), the compound was called inactive.

With `CC(=O)OCC(=O)[C@@]1(O)CC[C@H]2[C@@H]3CCC4=CC(=O)C=C[C@]4(C)[C@@]3(F)[C@@H](O)C[C@@]21C`, the call was inactive.

As for `CCOC(=O)c1cccnc1`, the compound was called inactive.

Turning to `O=C(O)CCCc1ccccc1`, the outcome was inactive.

For the compound `COc1ccc(-c2cc(=O)c3c(O)cc(O[C@@H]4O[C@H](CO[C@@H]5O[C@@H](C)[C@H](O)[C@@H](O)[C@H]5O)[C@@H](O)[C@H](O)[C@H]4O)cc3o2)cc1O`, the compound was called inactive.

As for `COc1cc(C(=O)NCCCCCC(=O)O)cc(OC)c1OC`, the compound was classed as inactive.

Turning to `CC(=O)N[C@H]1[C@H]([C@H](O)[C@H](O)CO)OC(C(=O)O)=C[C@@H]1N=C(N)N`, the compound was classed as inactive.

In the case of `CC(=O)N[C@@H](Cc1ccc(O)cc1)C(=O)O`, the result was inactive.

Consider `CCN(CC)S(=O)(=O)c1ccc(C(=O)O)cc1`, for which the result was inactive.

`C=CCOc1ccccc1OCC(O)CNC(C)C` (stereo not given): the outcome was inactive.

As for `O=C(O)C(S)C(S)C(=O)O` (stereo not given), the result was inactive.

Regarding `Cc1cccc(C)c1NC(=O)CC12CCCN1CCC2`, the outcome was inactive.

On to `COc1ccccc1Oc1c(NS(=O)(=O)c2ccc(C(C)(C)C)cc2)nc(-c2ncccn2)nc1OCCO`, for which the compound was called inactive.

As to `CC(C)CCOC(=O)c1ccc(N(C)C)cc1`, the compound was classed as inactive.

On to `CC1(C)[C@@H](OC(=O)CCC(=O)O)CC[C@]2(C)[C@H]3C(=O)C=C4[C@@H]5C[C@@](C)(C(=O)O)CC[C@]5(C)CC[C@@]4(C)[C@]3(C)CC[C@@H]12`, for which the compound was called inactive.

`NS(=O)(=O)c1ccc(C(=O)O)cc1`: the call was inactive.

`CC1CCN(CCCC(=O)c2ccc(F)cc2)CC1`: the result was inactive.

In the case of `NCc1ccc(S(N)(=O)=O)cc1`, the result was inactive.

As for `Cn1cc(C(=O)[C@@H]2CCc3nc[nH]c3C2)c2ccccc21`, the compound was classed as inactive.

Take `CC(C(=O)O)c1ccc2c(c1)Cc1cccnc1O2` (stereo not given): the compound was classed as inactive.

As to `CCCCCCCC(=O)OCC(COC(=O)CCCCCCC)OC(=O)CCCCCCC`, the compound was called inactive.

With `O=C1CC[C@@H](C(=O)O)N1`, the compound was classed as inactive.

As to `O=C(O)CNC(=O)c1ccccc1I`, the outcome was inactive.

With `CC(=O)Nc1ccc(C(=O)O)cc1`, the compound was classed as inactive.
